Source: PubChem BioAssay
Hits are enriched below; roughly 2.3% of the tested compounds scored in any of these assays.
HTT ATP protect: qHTS Multiplex Assay to Identify Dual Action Probes in a Cell Model of Huntington: Cytoprotection (ATP); AID 1471, 2008; hit rate 0.14% among 230,000; PC12 HTT-Q103 induced, cytoprotection, ATP luminescence, 40 h; Potency, µM (series often up to 56.4 µM), inactives show cytoprotection (ATP increase), actives largely listed as activators; also: potency is read from the fitted curve at half-maximal effect; % of control where 0% means no effect; nearly all actives have a fitted effect of over 45% in size
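Compounds were screened for protection of PC12 cells against cell death after tebufenozide induction (100 nM final) of mutant Huntingtin exon 1 (Q103) fused to GFP.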
HTT aggregate: qHTS Multiplex Assay to Identify Dual Action Probes in a Cell Model of Huntington: Aggregate Formation (GFP); hit rate 1.1% among 220,000; AID 1688, 2009; PC12 HttQ103-GFP aggregates, Acumen cytometry, 40 h; Potency, µM (top dose mostly 46.1 µM), for the others: at the highest dose activity change, negative = inhibition, usual class: inhibitors; also: potency is read from the fitted curve at half-maximal effect; % is scaled to controls: 0 for no effect and ±100 for the full control effect; nearly all actives have a fitted effect of over 60% in size
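PC12 cells stably carrying ecdysone-inducible HTT exon 1 Q103–GFP were induced with tebufenozide (100 nM final) and treated with library compounds in titration. GFP aggregates in lysates were counted by laser scanning cytometry.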
VDR inhibitor: Inhibitors of the vitamin D receptor (VDR): qHTS | VDR-SRC2-3 peptide fluorescence polarization, 2 h | Potency, µM, for inactives: max response, negative = inhibition, hits mostly inhibitors | hit rate 0.93% among 400,000 | AID 504847, 2011; also: potency is read from the fitted curve at half-maximal effect; % is scaled to controls: 0 for no effect and ±100 for the full control effect
Target sequence (P11473 whole entry, looked up): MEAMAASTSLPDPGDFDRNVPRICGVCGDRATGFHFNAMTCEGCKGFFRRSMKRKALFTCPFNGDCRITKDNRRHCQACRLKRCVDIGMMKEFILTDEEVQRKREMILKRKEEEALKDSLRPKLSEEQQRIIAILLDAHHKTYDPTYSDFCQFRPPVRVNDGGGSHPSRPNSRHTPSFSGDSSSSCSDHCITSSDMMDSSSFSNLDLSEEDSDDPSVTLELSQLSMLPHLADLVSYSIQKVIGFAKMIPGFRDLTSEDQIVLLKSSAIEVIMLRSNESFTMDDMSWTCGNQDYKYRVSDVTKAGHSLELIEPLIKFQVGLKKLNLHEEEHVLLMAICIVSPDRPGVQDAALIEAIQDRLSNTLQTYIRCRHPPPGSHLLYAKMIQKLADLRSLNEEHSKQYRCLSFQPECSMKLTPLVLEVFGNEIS
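After 23 nl compound addition and a short centrifugation, plates sat for 2 hours at ambient temperature; polarization of fluorescence then indicated loss of VDR binding to peptide SRC2-3.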
GoLoco inh red: qHTS Assay for Inhibitors of RGS12 GoLoco Motif Activity (Red Fluorophore) | hit rate 0.44% among 230,000 | Potency, µM (series often up to 61.6 µM), for inactives: top-dose activity, negative = inhibition, most hits filed as inhibitors | Guanine nucleotide-binding protein G(i) subunit alpha-1 (Homo sapiens), P63096 | Gai1:RGS12 GoLoco peptide FP, rhodamine, 10 min; active = well fitted inhibition curve with a large enough effect, not every such curve was filed as active; inactive = no such curve, though single readings can be large or run the other way; also: potency is read from the fitted curve at half-maximal effect; % is scaled to controls: 0 for no effect and ±100 for the full control effect; nearly all actives have a fitted effect of over 30% in size
Target sequence (P63096 whole entry, looked up): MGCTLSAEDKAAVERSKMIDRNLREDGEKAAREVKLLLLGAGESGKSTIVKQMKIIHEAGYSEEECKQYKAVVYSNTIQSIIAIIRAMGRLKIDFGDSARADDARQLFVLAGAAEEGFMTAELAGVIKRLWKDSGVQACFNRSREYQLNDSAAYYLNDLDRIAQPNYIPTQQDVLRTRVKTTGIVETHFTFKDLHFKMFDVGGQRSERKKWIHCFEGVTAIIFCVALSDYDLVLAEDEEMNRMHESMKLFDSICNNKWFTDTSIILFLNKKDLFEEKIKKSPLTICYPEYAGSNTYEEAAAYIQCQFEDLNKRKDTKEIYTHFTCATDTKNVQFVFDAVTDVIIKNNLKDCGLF
Coupling enz: qHTS Assay for Inhibitors of Fructose-1,6-bisphosphate Aldolase from Giardia Lamblia: Coupling assay counterscreen. coupling enzyme system counterscreen, AmpLite Red fluorescence. activity change, negative = inhibition, % at 58.2 µM, hits read low. hit rate 0.67% among 290,000. AID 2472, 2010; in the data active = activity change below about -30%; also: % is scaled to controls: 0 for no effect and ±100 for the full control effect
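Counterscreen lacking aldolase: glyceraldehyde-3-phosphate coupling-enzyme reagent preincubated 10 min at RT with compound (at 57.5 uM final), then substrate/coupling system with AmpLite Red added; fluorescence read at 525/598 nm after 20 min RT.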
JMJD2E inh: qHTS Assay for Inhibitors of Human Jumonji Domain Containing 2E (JMJD2E); JMJD2E catalytic domain, FDH-coupled NADH fluorescence (FDH is formaldehyde dehydrogenase); Potency, µM (series often up to 57.1 µM), inactives show at the highest dose activity change, negative = inhibition, usual class: inhibitors; hit rate 1.6% among 230,000; active = well fitted inhibition curve with a large enough effect, not every such curve was filed as active; inconclusive = small, poorly fitted or top-dose-only effect, or another doubt; inactive = no such curve, though single readings can be large or run the other way;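 also: potency is read from the fitted curve at half-maximal effect; 0% = wells with enzyme and -100% = buffer wells without enzyme; nearly all actives have a fitted effect of over 50% in size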
* marks the source's active call; other numbers are inactive results; ? = inconclusive; . = no result shown; ! = not active in a repeat; [ ] = another dose, or the depositor's remark. Unless noted, calls follow the shape of the dose curve; as a rule, active = well fitted curve in the direction sought with a large enough effect; inconclusive = small, poorly fitted or top-dose-only effect, or another doubt; inactive = no such curve, though single readings can be large; an effect the other way counts as inactive or inconclusive.

SMILES	HTT ATP protect	HTT aggregate	VDR inhibitor	GoLoco inh red	Coupling enz	JMJD2E inh
C[n+]1cccc(/C=C\c2ccc3cccc(O)c3n2)c1	1.4%[10 µM]	.	.	-6.2%[14.2 µM]	.	.
COc1ccc(CCN(C)CCCOc2ccc(S(=O)(=O)c3[nH]c4ccccc4c3C(C)C)cc2)cc1OC	-80.4%	.	-6.5%	0.4%	0.6	25.1µM*
COc1ccc(C2=NS(=O)(=O)N(C)C(C(=O)NCc3ccc(F)cc3)=C2)cc1OC	.	.	-1.0%	.	-0.5	.
CCCSc1oc(-c2cccs2)nc1S(=O)(=O)c1ccc(C)cc1	.	.	-1.3%	.	.	.
CCOC(=O)c1cccc(NC(=O)[C@H](CSCc2ccccc2)N2Cc3ccccc3C2=O)c1	.	.	-12.2%	.	.	.
Cc1[nH]c2ccc(C(=O)OC(C)C(=O)NC3(C#N)CCCCC3)cc2c1C (centres undefined)	.	.	3.0%	.	.	.
N#Cc1ccc(-c2nc3ccc(Br)cc3c(=O)n2O)cc1	.	.	15.9%	.	-3.2	.
COc1ccc(OC(C)C(=O)NCc2nc(-c3cccc(C)c3)no2)cc1 (centres undefined)	.	.	11.8%	.	.	.
Cc1ccc(-c2nnn(CC(=O)N(CC(=O)NCCC(C)C)c3ccc(F)cc3)n2)cc1	.	.	6.0%	.	.	.
O=C(N/N=C/c1ccc(-c2ccccc2[N+](=O)[O-])o1)[C@H]1C[C@@H]1c1ccccc1	.	?	?	-4.2%	-43.8*	10.7%
C[C@@H](O)[C@H]1C(=O)N2C(C(=O)O)=C(SCCN=CN)C[C@H]12	.	.	4.1%	.	.	.
CN(C)S(=O)(=O)c1cccc(NC(=S)N/N=C/c2ccc(O)c(O)c2O)c1	39.5%[10 µM]	-6.7%[9.22 µM]	89.1µM*	-16.2%	-56.3*	7.94µM*
O=S(=O)(c1ccc(Cl)cc1)c1nc(-c2cccs2)oc1N1CCCCC1	.	.	-10.7%	.	.	.
Nc1c(S(=O)(=O)O)cc(Nc2cccc3ccccc23)c2c1C(=O)c1ccccc1C2=O	.	.	35.5µM*	.	-6.5	.
CC(=O)Nc1ccc(C(=O)CSc2nc3ccccc3n2CC(=O)N2CCCC2)cc1	-6.9%	?	79.4µM*	-3.3%	2.4	-4.0%
CS/C(=N/S(=O)(=O)c1ccc(C)cc1)c1ccccc1	10.1%[10 µM]	17.3%	-6.9%	62.7%	0.3	4.4%
O=C(C=Cc1ccccc1)c1cccs1	.	.	56.2µM*	.	.	.
CN(c1ccccc1)S(=O)(=O)c1cccc(C(=O)NCCc2ccc(O)c(O)c2)c1	15.5%	?	9.8%	-18.9%	-8.2	14.1µM*
COc1ccc(C)cc1C(=O)CCC(=O)Nc1ccccc1N1CCOCC1	17.0%[10 µM]	12.6µM*	9.5%	-13.5%	0.3	-22.4%
O=C(N/N=C/c1ccccc1OC(=O)c1ccc2c(c1)OCO2)c1cccc(F)c1	-88.3%[10 µM]	2.51µM*	-16.3%	7.4%	-0.9	0.9%
CCCCC(CC)CCC(CC(C)C)OS(=O)(=O)O (centres undefined)	-5.2%	0.7%	?	.	.	.
Cc1ccc(Sc2ncccc2C(N)=O)cc1	.	.	-7.1%	.	.	.
CC1C[N+](=C2C=C(N3CCOCC3)CC(C)(C)C2)CC(C)O1 (centres undefined)	1.5%[10 µM]	22.7%[9.22 µM]	-0.1%	25.1µM*	1.8	25.1µM*
COc1ccc(-c2ccccc2C2C3C=CCCC3(C)C(=O)N2Cc2ccccc2)cc1 (centres undefined)	.	.	79.4µM*	.	1.2	.
Nc1cccc(S(=O)(=O)c2ccc(N)c(N)c2)c1	-58.6%	14.1%	-2.2%	22.0%	3.4	-17.4%
SMILES	HTT ATP protect	HTT aggregate	VDR inhibitor	GoLoco inh red	Coupling enz	JMJD2E inh
COc1ccccc1OCC(=O)O	13.1%	8.1%	-10.9%	12.6%	3.1	7.4%
CCc1c(C)sc2nc(C(C)C)nc(SCC(=O)N3CCc4ccccc4C3)c12	-2.7%[10 µM]	3.55µM*	-6.9%	-1.3%	1.3	-0.7%
COc1cc2c(cc1OC)C(c1ccc(-c3ccc(Cl)c(Cl)c3)o1)=NCC2	8.2%[10 µM]	8.91µM*	0.0%	7.2%	0.1	-15.4%
Cc1onc(-c2ccccc2)c1C(=O)NC(=S)NNC(=O)c1ccc(O)cc1O	.	?	4.7%	-5.7%	2.5	11.2µM*
Cc1ccc(N(C)C(=O)N2CCN(S(=O)(=O)c3ccc(C)cc3)CC2)cc1	-7.6%	12.5%	0.3%	6.1%	-0.3	-3.5%
Cc1cc(NCc2ccc(Cl)cc2)n2cnnc2n1	.	.	2.8%	.	.	.
Cc1ccc(Nc2c(-c3ccccn3)nc3ccc(C)cn23)cc1	-44.3%[10 µM]	11.2µM*	-11.9%	6.9%	-3.0	3.9%
CC(C)(O)C(O)COc1c2ccoc2cc2oc(=O)ccc12 (centres undefined)	-21.0%	13.4%	-14.2%	7.2%	1.0	?
CC(C)c1ncc([N+](=O)[O-])n1C	-9.0%	-21.7%	1.4%	.	.	.
CCC(=O)Nc1c(C#N)c2nc3ccccc3nc2n1C1CCCCC1	-9.3%	-4.9%	6.4%	8.7%	-2.1	?
COc1ccc(N2C(S)=C(C#N)C(=O)NC2c2ccco2)cc1 (centres undefined)	.	-2.2%	39.8µM*	-9.8%	1.9	2.9%
CCN1C(=O)/C(=C/C=C2\C=CN(CC)c3ccccc32)SC1=S	13.0%[10 µM]	-1.7%	-1.8%	12.2%	-35.7*	?
COC(=O)Cn1cc(/C=N/NC(=O)c2ccc(C#N)cc2F)c2ccccc21	-19.2%	2.5%	13.7%	-6.2%	2.2	2.1%
Nc1ccc(S(N)(=O)=O)cc1N	-9.3%[10 µM]	-27.4%[9.22 µM]	3.9%	10.6%	-27.8	7.94µM*
O=C1c2cccc3c([N+](=O)[O-])ccc(c23)C(=O)N1c1nccs1	-100.2%	12.6µM*	3.5%	-6.6%	-10.7	1.2%
O=C(CN1CCN(S(=O)(=O)c2ccc(Cl)cc2)CC1)c1ccc(O)c(O)c1	.	.	2.5%	.	.	.
COc1ccc(-c2cccc(C3CC=CC4C3C(=O)N(Cc3ccccc3)C4c3ccc(C(F)(F)F)cc3)c2)cc1 (centres undefined)	-44.9%[10 µM]	1µM*	-17.6%	-5.7%	0.8	-12.9%
CCc1cccc(NC(=O)CSc2ncc3c(n2)-c2ccccc2N(CC)S3(=O)=O)c1	.	.	-2.6%	.	.	.
Clc1cccc(Nc2nnc(-c3ccccc3)c3ccccc23)c1	16.6%	.	-11.3%	0.9%	-6.1	11.2µM*
CCc1ccccc1Nc1ccc(C(=O)O)cc1N	2.2%	13.4%	-8.6%	6.4%	4.6	?
Cc1ccc(NC(=O)c2oc3c(c2C)C(=O)CC(C)(C)C3)cc1	-6.2%[0.074 µM]	-13.3%	7.2%	6.8%	3.8	6.7%
